Assay results taken from PubChem BioAssay (Tox21).
Results filed as inconclusive are left out. Calls of active or inactive are those of the source. Unless noted, calls follow the shape of the dose curve; as a rule, active = well fitted curve in the direction sought with a large enough effect in the repeat runs; inconclusive = weak or mixed curves; inactive = no such curve, though single readings can be large; an effect the other way counts as inactive or inconclusive.

Key:
[1] = A CellTox Green Cytotoxicity Assay to monitor cytotoxicity in HepG2 cells - 8 hour (AID 1224890); also: nearly all actives have a fitted effect of over 45% in size; also: potency is read from the fitted curve at half-maximal effect
Method in brief: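 Fluorescent DNA-binding dye, 600 HepG2 cells/well, 5 h preincubation then compound in DMSO; same plates read at 0–40 h, 37 C.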

[2] = qHTS assay to identify small molecule antagonists of the estrogen receptor alpha (ER-alpha) signaling pathway using the BG1 cell line in the presence of 0.1 nM 17-beta-estradiol - cell viability counter screen (AID 1259241); also: nearly all actives have a fitted effect of over 40% in size
Method in brief: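 Live-cell protease activity (CellTiter-Fluor fluorescence, 30 min) was read in the same wells after VM7Luc4E2 cells had been exposed to compounds with 0.1 nM 17beta-estradiol for 22 hr at 37C.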

[3] = qHTS assay to identify small molecule antagonists of the androgen receptor (AR) signaling pathway using the MDA cell line in the presence of 0.5 nM R1881 - cell viability counter screen (AID 1259242); also: nearly all actives have a fitted effect of over 45% in size
Method in brief: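 Human breast carcinoma MDA-kb2 cells, cultured without CO2, receive compounds alongside 0.5 nM (final) R1881 agonist. After 16 hr at 37C, viability is taken as live-cell protease signal.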

[4] = molecular target: Estrogen receptor (Homo sapiens) (UniProt P03372); assay: qHTS assay to identify small molecule antagonists of the estrogen receptor alpha (ER-alpha) signaling pathway using the BG1 cell line in the presence of 0.1 nM 17-beta-estradiol (AID 1259244); also: nearly all actives have a fitted effect of over 50% in size; also: potency is read from the fitted curve at half-maximal effect
Chain of Estrogen receptor (Homo sapiens) (P03372 whole entry, looked up): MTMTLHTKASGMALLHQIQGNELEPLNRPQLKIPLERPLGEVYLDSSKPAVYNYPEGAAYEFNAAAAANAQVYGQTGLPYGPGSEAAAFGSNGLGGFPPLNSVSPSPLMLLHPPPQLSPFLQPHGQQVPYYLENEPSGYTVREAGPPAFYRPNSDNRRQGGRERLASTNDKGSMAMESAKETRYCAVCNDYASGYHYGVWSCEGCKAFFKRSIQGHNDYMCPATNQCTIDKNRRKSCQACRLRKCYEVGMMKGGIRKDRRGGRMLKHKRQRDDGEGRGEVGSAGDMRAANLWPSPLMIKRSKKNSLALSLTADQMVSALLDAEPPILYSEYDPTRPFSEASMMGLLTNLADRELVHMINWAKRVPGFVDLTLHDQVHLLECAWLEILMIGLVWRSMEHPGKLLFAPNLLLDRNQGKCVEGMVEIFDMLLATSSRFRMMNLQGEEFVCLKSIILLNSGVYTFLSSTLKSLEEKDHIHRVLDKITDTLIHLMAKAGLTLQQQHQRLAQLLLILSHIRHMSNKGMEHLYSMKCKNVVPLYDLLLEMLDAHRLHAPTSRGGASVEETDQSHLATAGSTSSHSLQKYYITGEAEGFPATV
Method in brief: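 Seeding of stripped-serum-adapted VM7Luc4E2 cells, 24 h attachment, compound transfer, then 0.1 nM final 17beta-estradiol; after 22 h incubation, ONE-Glo reagent and luminescence reading.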

[5] = qHTS assay to identify small molecule HDAC inhibitors (AID 1259364); also: potency is read from the fitted curve at half-maximal effect;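 also: wild-type HCT-116 cells with endogenous class I/II HDAC activity; nearly all actives have a fitted effect of over 45% in size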
Method in brief: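 After a 2 hr compound incubation (37C, 5% CO2), HCT-116 cells seeded at 1,500/well the day before received HDAC-Glo reagent; signal read as luminescence after 30 min at room temperature.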

[6] = qHTS assay to identify small molecule HDAC inhibitors - cell viability counter screen (AID 1259365); also: series mostly up to about 92 µM; nearly all actives have a fitted effect of over 50% in size
Method in brief: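 HCT-116 (wild type), 1,500 cells/well, overnight 37C/5% CO2; compound in DMSO 2hr; CellTiter-Glo 30min RT; luminescence read.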

[7] = qHTS assay to identify small molecule agonists of the sonic hedgehog signaling (Shh) pathway - cell viability counter screen (AID 1259366); also: nearly all actives have a fitted effect of over 50% in size
Method in brief: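 CellTiter-Fluor fluorescence read-out, 1 hr at 37C, added after 23hr compound exposure. Cells: 3T3 Gli1-Luc, an NIH/3T3 clone with stably integrated Gli1-Luc reporter, plated 4hr before compound.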

[8] = qHTS assay to identify small molecule antagonists of the sonic hedgehog signaling (Shh) pathway - cell viability counter screen (AID 1259367); also: nearly all actives have a fitted effect of over 55% in size
Method in brief: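 Tox21 library chemicals were tested on a Gli1-Luc NIH/3T3 clone (2,000 cells/well) stimulated by conditioned medium; viability was quantified as fluorescence from CellTiter-Fluor reagent added at 23 hr.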

[9] = qHTS assay to identify small molecule agonists of the sonic hedgehog signaling (Shh) pathway (AID 1259368; calls by dose curve;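 also: NIH/3T3-derived 3T3Gli1-Luc cells carrying a stable Gli1-driven firefly luciferase reporter; series mostly up to about 92 µM; nearly all actives have a fitted effect of over 15% in size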)
Method in brief: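 Stable NIH/3T3 Gli1-Luc reporter clone; 24 hr cpd exposure after a 4 hr settling period; luminescence endpoint.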

[10] = qHTS assay to identify small molecule agonists of the androgen receptor (AR) signaling pathway in the presence of an antagonist - cell viability counter screen (AID 1259379);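 also: MDA-kb2 human breast cancer cells carrying an MMTV luciferase reporter; series mostly up to about 92 µM; nearly all actives have a fitted effect of over 25% in size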
Method in brief: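 Counter screen for cell viability run in parallel with the AR agonist-mode luciferase assay. MDA-kb2 cells were co-treated with nilutamide (3.0uM final) and compounds, then incubated 16 hr at 37C, and CellTiter-Fluor fluorescence was measured.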

[11] = qHTS assay to identify small molecule agonists of the estrogen receptor beta (ER-beta) signaling pathway - cell viability counter screen (AID 1259380); also: nearly all actives have a fitted effect of over 30% in size
Method in brief: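 In this qHTS counter screen, HEK293T cells carrying an ER-beta/UAS beta-lactamase reporter, grown in 2% charcoal-stripped FBS, received compound for 16 hr; ATP-based CellTiter-Glo luminescence was then read after 30 min at room temperature.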

[12] = qHTS assay to identify small molecule antagonists of the estrogen receptor beta (ER-beta) signaling pathway - cell viability counter screen (AID 1259382); also: series mostly up to about 92 µM; nearly all actives have a fitted effect of over 55% in size
Method in brief: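 HEK293T ER-beta-UAS-bla, 2% charcoal-stripped FBS; compounds + 1nM E2 16 hr 37C; CellTiter-Glo luminescence, 30 min RT.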

[13] = molecular target: Estrogen receptor (Homo sapiens) (UniProt P03372); assay: qHTS assay to identify small molecule agonists of the estrogen receptor alpha (ER-alpha) signaling pathway in the presence of an antagonist (AID 1259383; calls by dose curve; also: nearly all actives have a fitted effect of over 15% in size; also: potency is read from the fitted curve at half-maximal effect; as to activation: top concentration of the series differs between compounds)
Method in brief: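 ER-alpha agonism measured under antagonist challenge: 10.0nM ICI-182,780 (final) plus compound, 15 concentrations, 22hr, VM7Luc4E2 ERE-luciferase cells. Read by luminescence.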

[14] = qHTS assay to identify small molecule agonists or antagonists of the thyroid stimulating hormone receptor (TSHR) signaling pathway - wild type cell line counter screen (AID 1259384; calls by dose curve)
Method in brief: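 Wild-type Hek293 cells, 800/well, 18 h at 37C, then compound with Ro20-1724 for 30 min RT. cAMP by HTRF (cAMP-d2/anti-cAMP cryptate), 1 h RT, fluorescence read. 15 concentrations, triplicates.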

[15] = qHTS assay to identify small molecule phospholipidosis (PLD) inducers (AID 1259344; active = well fitted curve in the direction sought with a large enough effect; an effect the other way counts as inactive or inconclusive)
Method in brief: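 Image-based: LipidTOX Red pit count/intensity per well and per cell; HepG2, 24 h compound at 37 C, PFA fixation, Hoechst counterstain.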

[16] = qHTS assay to identify small molecule antagonists of the sonic hedgehog signaling (Shh) pathway (AID 1259369; calls by dose curve; also: nearly all actives have a fitted effect of over 45% in size; also: potency is read from the fitted curve at half-maximal effect)
Method in brief: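 Gli1 transcriptional reporter (firefly Luc) in NIH/3T3 background, conditioned-medium activated. 24hr exposure, luminescence endpoint.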

[17] = molecular target: Estrogen receptor beta (Homo sapiens) (UniProt Q92731); assay: qHTS assay to identify small molecule agonists of the estrogen receptor beta (ER-beta) signaling pathway (AID 1259377; active = well fitted activation curve with a large enough effect in the signal ratio in the repeat runs, not every such curve was filed as active; the % refers to the signal ratio)
Chain of Estrogen receptor beta (Homo sapiens) (Q92731 whole entry, looked up): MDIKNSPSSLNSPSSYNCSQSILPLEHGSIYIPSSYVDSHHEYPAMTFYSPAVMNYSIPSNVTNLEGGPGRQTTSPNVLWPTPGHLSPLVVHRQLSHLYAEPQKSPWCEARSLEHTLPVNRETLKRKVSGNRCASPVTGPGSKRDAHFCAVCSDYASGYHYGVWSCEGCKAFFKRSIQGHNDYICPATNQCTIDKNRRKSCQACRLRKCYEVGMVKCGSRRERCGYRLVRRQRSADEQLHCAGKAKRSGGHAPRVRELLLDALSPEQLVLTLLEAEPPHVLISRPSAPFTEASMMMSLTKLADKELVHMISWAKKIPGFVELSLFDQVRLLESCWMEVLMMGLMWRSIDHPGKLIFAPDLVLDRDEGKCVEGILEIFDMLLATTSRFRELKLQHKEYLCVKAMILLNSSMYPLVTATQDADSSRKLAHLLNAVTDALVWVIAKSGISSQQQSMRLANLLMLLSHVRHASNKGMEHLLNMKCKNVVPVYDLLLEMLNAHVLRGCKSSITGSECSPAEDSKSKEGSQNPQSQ
Method in brief: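 Beta-lactamase reporter readout: fluorescence of LiveBLAzer B/G FRET substrate after 2 h at room temperature, following 16 h compound treatment of ER-beta-UAS-bla HEK293T cells at 37C in 2% charcoal-stripped FBS medium.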

[18] = molecular target: Estrogen receptor beta (Homo sapiens) (UniProt Q92731); assay: qHTS assay to identify small molecule antagonists of the estrogen receptor beta (ER-beta) signaling pathway (AID 1259378; active = well fitted inhibition curve with a large enough effect in the signal ratio in the repeat runs, not every such curve was filed as active; the % refers to the signal ratio)
Method in brief: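 ER-beta-UAS-bla HEK293T cells in 2% charcoal-stripped FBS medium treated with compound plus 1nM final 17-beta-estradiol for 16 hr at 37C. Beta-lactamase reporter read by FRET substrate fluorescence after 2 hours at room temperature.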

[19] = molecular target: Androgen receptor (Homo sapiens) (UniProt P10275); assay: qHTS assay to identify small molecule antagonists of the androgen receptor (AR) signaling pathway using the MDA cell line in the presence of 0.5 nM R1881 (AID 1259243); also: nearly all actives have a fitted effect of over 50% in size
Chain of Androgen receptor (Homo sapiens) (P10275 whole entry, looked up): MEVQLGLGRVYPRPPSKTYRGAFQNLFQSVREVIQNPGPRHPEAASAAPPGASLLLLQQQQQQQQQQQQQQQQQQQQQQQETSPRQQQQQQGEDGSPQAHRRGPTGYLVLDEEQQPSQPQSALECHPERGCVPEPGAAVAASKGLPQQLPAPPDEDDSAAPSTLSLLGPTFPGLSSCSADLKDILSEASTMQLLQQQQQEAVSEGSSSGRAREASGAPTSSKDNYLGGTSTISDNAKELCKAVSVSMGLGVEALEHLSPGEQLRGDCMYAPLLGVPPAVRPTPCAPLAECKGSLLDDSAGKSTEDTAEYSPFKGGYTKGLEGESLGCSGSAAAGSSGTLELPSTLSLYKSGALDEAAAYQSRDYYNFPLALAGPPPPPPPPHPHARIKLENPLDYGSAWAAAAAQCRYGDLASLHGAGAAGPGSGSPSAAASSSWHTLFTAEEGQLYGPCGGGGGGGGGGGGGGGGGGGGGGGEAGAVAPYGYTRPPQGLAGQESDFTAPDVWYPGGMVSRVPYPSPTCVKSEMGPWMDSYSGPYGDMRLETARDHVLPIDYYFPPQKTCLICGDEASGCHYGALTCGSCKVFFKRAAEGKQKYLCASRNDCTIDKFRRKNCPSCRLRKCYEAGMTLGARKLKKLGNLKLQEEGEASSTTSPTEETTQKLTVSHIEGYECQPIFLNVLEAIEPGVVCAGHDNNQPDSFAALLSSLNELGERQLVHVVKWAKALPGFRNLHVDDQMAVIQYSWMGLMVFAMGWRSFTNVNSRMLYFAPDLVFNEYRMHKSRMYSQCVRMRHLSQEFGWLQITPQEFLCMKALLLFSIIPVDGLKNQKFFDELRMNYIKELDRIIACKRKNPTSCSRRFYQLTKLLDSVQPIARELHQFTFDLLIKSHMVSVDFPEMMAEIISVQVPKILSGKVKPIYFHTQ
Method in brief: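 Cells: MDA-kb2 (MMTV-luc). Stimulus: 0.5 nM R1881. Time: 16 hr, 37C, no CO2. Detection: ONE-Glo luminescence after 30 min at RT.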

[20] = molecular target: Androgen receptor (Homo sapiens) (UniProt P10275); assay: qHTS assay to identify small molecule agonists of the androgen receptor (AR) signaling pathway in the presence of an antagonist (AID 1259381; calls by dose curve; also: nearly all actives have a fitted effect of over 15% in size)
Method in brief: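 AR antagonist background: nilutamide 3.0uM final. Cell line: MDA-kb2, MMTV-driven luciferase, responsive to both AR and GR. Exposure 16hr, 37C, no CO2; ONE-Glo luminescence.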

Measured: Potency

CC1C(C)(C)C2=C(C(=O)CCC2)C1(C)C (centres undefined)
not listed: [15] | [16] | [17] | [18] | [19] | [20]
inactive: all other assays above

CCN(CC)C(=O)N1CCN(C)CC1
not listed: [4] | [7] | [8] | [13] | [17] | [18] | [19] | [20]
inactive: all other assays above

ClC1=C(Cl)C1(Cl)Cl
not listed: [8] | [15] | [19] | [20]
inactive: all other assays above

Cc1ccc(NC(=O)N(C)C)cc1NC(=O)N(C)C
not listed: [15] | [16] | [17] | [18] | [19] | [20]
inactive: all other assays above

CC(C)C(O)C(C)(C)CO (centres undefined)
active: [4] 9.99 µM
not listed: [10] | [11] | [15] | [17] | [18] | [19] | [20]
inactive: all other assays above

CCCOC(=O)c1c(Cl)c(Cl)c(Cl)c(Cl)c1C(=O)OCCC
not listed: [4] | [13] | [14] | [15] | [19] | [20]
inactive: all other assays above

CC(=O)OCCC1CCCCC1
not listed: [7] | [14] | [15] | [17] | [19] | [20]
inactive: all other assays above

Cc1ccc(N(CCO)CCO)cc1
not listed: [8] | [12] | [15] | [17] | [18] | [19] | [20]
inactive: all other assays above

Cc1ccc2c(c1[N+](=O)[O-])C(=O)c1ccccc1C2=O
active: [13] 3.37 µM
not listed: [7] | [12] | [15] | [17] | [18] | [19] | [20]
inactive: all other assays above

CC(O)Cn1cnc2c1c(=O)n(C)c(=O)n2C (centres undefined)
not listed: [4] | [8] | [13] | [14] | [18] | [19] | [20]
inactive: all other assays above

Nc1ccc(S(=O)(=O)NCc2ccccc2)cc1
not listed: [4] | [11] | [13] | [17] | [19] | [20]
inactive: all other assays above

COC1CCC=CO1 (centres undefined)
not listed: [7] | [15] | [19] | [20]
inactive: all other assays above

O=C(c1ccccc1)C1CCC1
active: [1] 38.9 µM
not listed: [7] | [15] | [19] | [20]
inactive: all other assays above

COC(=O)c1sccc1S(N)(=O)=O
not listed: [8] | [15] | [17] | [18] | [19] | [20]
inactive: all other assays above

C=CCOC(=O)COCCC(C)C
not listed: [8] | [15] | [19] | [20]
inactive: all other assays above

SCCc1cnccn1
not listed: [5] | [11] | [15] | [19] | [20]
inactive: all other assays above

Cc1cccc(C)c1NC(=O)c1cc(S(N)(=O)=O)c(Cl)cc1O
not listed: [4] | [13] | [19] | [20]
inactive: all other assays above

CCN(CC)CCOC(=O)C(c1ccccc1)c1ccccc1
not listed: [4] | [11] | [13] | [18] | [19] | [20]
inactive: all other assays above

COc1ccc(/C=C/C(=O)c2ccc(OC)cc2OC)cc1
inactive: [1] | [2] | [3] | [15] | [6] | [7] | [8] | [9] | [10] | [14]

CC(C)COC(=O)COc1cc(Cl)c(Cl)cc1Cl
not listed: [8] | [15] | [18] | [19] | [20]
inactive: all other assays above

CC(C)N(C)C
not listed: [12] | [15] | [17] | [18] | [19] | [20]
inactive: all other assays above

CC(=O)OCC1=C(C(=O)O)N2C(=O)[C@@H](NC(=O)CSc3ccncc3)[C@H]2SC1
not listed: [4] | [13] | [18] | [19] | [20]
inactive: all other assays above

CC(C(=O)O)c1ccc(C(=O)c2cccs2)cc1 (centres undefined)
active: [5] 29.8 µM
not listed: [4] | [12] | [13] | [14] | [18] | [19] | [20]
inactive: all other assays above

CCCC(=O)OC(=O)CCC
not listed: [4] | [5] | [13] | [15] | [19] | [20]
inactive: all other assays above

CC(C)(O)c1coc(S(=O)(=O)NC(=O)Nc2c3c(cc4c2CCC4)CCC3)c1
active: [16] 54.5 µM
not listed: [4] | [8] | [13] | [15] | [19] | [20]
inactive: all other assays above

CN1C(CSCC(F)(F)F)Nc2cc(Cl)c(S(N)(=O)=O)cc2S1(=O)=O (centres undefined)
not listed: [3] | [16]
inactive: all other assays above

C[C@@H]1C[C@H]2[C@@H]3CCC4=CC(=O)C=C[C@]4(C)[C@@]3(F)[C@@H](O)C[C@]2(C)[C@@]1(O)C(=O)COP(=O)(O)O
not listed: [3] | [16] | [19] | [20]
inactive: all other assays above

O=S(=O)(O)CO
not listed: [4] | [13] | [15] | [17] | [18] | [19] | [20]
inactive: all other assays above
